# Laboratory results reported in PubChem BioAssay AID372 (MTDP, 2006).
# About 770 (0.77%) of roughly 100,000 compounds were called active. What follows is part of a selection rich in actives, with near analogues and random picks from the rest. Unmarked numbers belong to inactive results. Cut-off read from the data, not from the text of the source: active = inhibition above about 50%; inactive = the rest.
# Target: Gag-Pol polyprotein (Human immunodeficiency virus type 1 group M subtype B (isolate HXB2)) (UniProt P04585)
# Experiment: RNase H inhibition, HIV 1 Gag Pol polyprotein, FRET biochemical assay, screening (AID 372)
# Conditions: HIV-1 RT RNase H, FRET RNA/DNA substrate fluorescence; at 10 µM; active compounds read high
row,SMILES,inhibition
1,COc1ccc2ccccc2c1/C=C1/C(=O)NC(=O)N(Cc2ccco2)C1=O,50% (active)
2,Cc1ccc(Nc2cc(N3CCN(c4ccccc4Cl)CC3)c([N+](=O)[O-])cc2[N+](=O)[O-])cc1,13%
3,O=C(CCCN1C(=O)c2cccc3cccc(c23)C1=O)OCc1ccc2c(c1)OCO2,31%
4,CC1SC(c2cccc(Cl)c2)NC1=O (stereo not drawn),0%
5,COc1cc(/C=N\Nc2nnc3c(n2)[nH]c2c(C)cccc23)ccc1O,11%
6,COc1cc(C2NC(=O)NC(C)=C2C(=O)OCc2ccc3c(c2)OCO3)cc(OC)c1OC (stereo not drawn),9%
7,O=C(COc1ccc(Br)cc1Cl)Nc1ccccc1Cl,31%
8,CC(C)c1ccc(OCC(=O)Nc2ncc(S(=O)(=O)c3ccc([N+](=O)[O-])cc3)s2)cc1,58% (active)
9,Cc1ccc(N2NC(=O)/C(=C/c3ccc(O)c(O)c3)C2=O)cc1,51% (active)
10,N#CC(C#N)=Cc1cn(-c2ccccc2)nc1-c1cc2ccccc2oc1=O,56% (active)
11,COc1ccccc1C1NC(=S)NC(C)=C1C(C)=O (stereo not drawn),5%
12,CC1=CC(C)(C)N(C(=O)c2ccccc2)c2ccccc21,10%
13,Cc1c(NC(=O)c2cc(Cl)ccc2Cl)cccc1-c1nc2ccccc2s1,9%
14,O=C(Nc1cc([N+](=O)[O-])ccc1F)c1ccc(-c2cc(Cl)ccc2Cl)o1,31%
15,N#Cc1c(-c2ccc(Br)cc2)cc(-c2ccco2)c(C#N)c1N,58% (active)
16,CCN1CCN(CC(O)COc2ccc(C(C)(C)C)cc2)CC1 (stereo not drawn),0%
17,O=C1/C(=C\c2ccc(O)c(O)c2)SC(=S)N1Cc1ccccc1,73% (active)
18,N#C/C(=C/c1cccc2ccccc12)c1ccc([N+](=O)[O-])cc1,36%
19,Cc1cc(C)nc(SCC(=O)N/N=C/c2c(Cl)cccc2Cl)n1,20%
20,N=C1/C(=C/c2ccc(-c3cc(Cl)ccc3Cl)o2)C(=O)N=C2SC(c3ccccc3)=NN12,44%
21,Cc1c(Cl)cccc1-c1ccc(C(=O)Nc2ccc3oc(-c4cccnc4)nc3c2)o1,42%
22,CCOc1ccc(N(CC(=O)Nc2c(C)cccc2C)S(C)(=O)=O)cc1,18%
23,N#C/C(=C/c1cccc(Cl)c1)C(=O)Nc1cccc(Br)c1,12%
24,O=C1NC(=S)N(c2cccc(Cl)c2Cl)C(=O)/C1=C/c1ccc(Cl)cc1,10%

row,SMILES,inhibition
1,COc1cc(C(=O)Nc2ccc(Cc3ccncc3)cc2)cc(OC)c1OC,56% (active)
2,COc1ccc(NC(=O)/C(C#N)=C\c2cn(CC(=O)O)c3ccccc23)cc1,0%
3,O=C1NC(=S)S/C1=C\c1ccccc1OCCOc1ccccc1Cl,46%
4,COc1cc(/C=C(\C#N)C(=O)Nc2ccc(F)cc2)c([N+](=O)[O-])cc1OC,3%
5,O=C(/C=C/c1ccccc1)C1=C(O)C(=O)N(c2ccccc2)C1c1cccc([N+](=O)[O-])c1 (stereo not drawn),10%
6,Cc1c(C(=O)O)cccc1-n1c(C)ccc1C,58% (active)
7,Cc1ccc(C)n1-c1ccc(C(=O)O)c(Cl)c1,16%
8,CCOc1ccc2nc(SCc3ccc(OC)c(F)c3)sc2c1,20%
9,O=C(CCc1ccccc1)Nc1sc2c(c1C(=O)O)CCCC2,4%
10,O=C(c1c(Cl)cccc1Cl)N1CCN(c2ccccc2)CC1,6%
11,COc1ccc(N(CC(=O)NCCSCc2ccccc2Cl)S(C)(=O)=O)cc1,22%
12,COc1ccc(-n2nc3cc(C)c(NC(=O)COc4ccc([N+](=O)[O-])cc4)cc3n2)cc1,6%
13,CCOC(=O)C1=C(C)N=c2s/c(=C\c3ccc(-c4ccc(C)c([N+](=O)[O-])c4)o3)c(=O)n2C1c1ccc(OC)c(OC)c1 (stereo not drawn),18%
14,O=C(COc1cccc(Cl)c1)N=Nc1c(O)[nH]c(=O)[nH]c1=O,10%
15,CCOC(=O)C1=C(O)/C(=C/c2ccc(O)c(OC)c2)SC1=Nc1ccccc1,50% (active)
16,O=C(Nc1nnc(Cc2ccccc2F)s1)Nc1ccc(Cl)cc1Cl,18%
17,CCOc1ccc(N2C(=O)NC(=O)/C(=C\c3ccc(I)o3)C2=O)cc1,5%
18,CC(=O)c1ccc(N2CCCCC2C)c(F)c1 (stereo not drawn),0%
19,COC(=O)c1c(NC(=O)c2c(F)c(F)c(F)c(F)c2F)sc2c1CCCCC2,26%
20,CCOc1ccc(/C=C(/C#N)c2nc3ccccc3[nH]2)cc1OC,0%
21,Cc1ccc(/C(O)=C2/C(=O)C(=O)N(c3ccccc3)C2c2ccc([N+](=O)[O-])cc2)cc1 (stereo not drawn),0%
22,CCN(CC)S(=O)(=O)c1ccc(-c2ccc(S(=O)(=O)N(CC)CC)cc2)cc1,11%
23,COc1ccc(/C=C2\SC(=NCc3ccccc3)N(Cc3ccccc3)C2=O)cc1OC,54% (active)
24,Cc1cc(OC(=O)C2CC2)c2c(C)c(Cc3ccccc3)c(=O)oc2c1,55% (active)

row,SMILES,inhibition
1,O=C(NC(=S)Nc1ccc2oc(-c3cccc(Cl)c3)nc2c1)c1ccc(F)cc1,18%
2,CN(C)c1ccc(-c2c3cc(O)c(=O)cc-3oc3cc(O)c(O)cc23)cc1,63% (active)
3,COc1ccc2c(c1)c(/C=C/c1nc3ccccc3c(=O)n1-c1ccccc1[N+](=O)[O-])c(C)n2C,1%
4,COc1ccc(/C=C/C(=O)Nc2ncc(Cc3ccccc3Cl)s2)cc1,54% (active)
5,CCC(=O)Nc1ccc(NC(=S)NC(=O)c2cccc(F)c2)cc1,11%
6,NC(N)=NS(=O)(=O)c1ccc(NC(=S)NC(=O)/C=C/c2ccc(Br)cc2)cc1,19%
7,Clc1cccc(-c2nnc(-c3ccc4c(c3)OCO4)o2)c1,15%
8,O=C(N/N=C/c1ccc(/C=N/NC(=O)c2cccc(I)c2)cc1)c1cccc(I)c1,53% (active)
9,Cc1cccc(CSCc2nnc(NC(=O)Nc3ccc(Cl)cc3)s2)c1,31%
10,CCOc1ccc(/C=C2/SC(NC(C)=O)=NC2=O)cc1,0%
11,O=C(O)COc1ccc(N2C(=O)CCC2=O)cc1,12%
12,Oc1ccc2ccccc2c1CN1CCOCC1,7%
13,CCCN1C(=O)/C(=C\c2cccc(Cl)c2)SC1=S,19%
14,CC(=O)Nc1ccc(-c2nc(-c3ccccc3)c3cc(NC(C)=O)ccc3n2)cc1,8%
15,CCOC(=O)c1c(C)oc2ccc(N(C(=O)c3ccncc3)S(=O)(=O)c3ccc(C)cc3)cc12,62% (active)
16,Cc1cc(C)c(/C(O)=C/c2nc3ccccc3oc2=O)c(C)c1,0%
17,Cc1cc(OCC(=O)N2CCN(c3ccccn3)CC2)ccc1Br,24%
18,O=C(O)CCCN1C(=O)/C(=C/c2cccc(Br)c2)SC1=S,10%
19,COc1ccc(Br)cc1C(=O)Nc1ccc(Cl)cn1,26%
20,CCn1c(-c2ccccc2C)n[nH]c1=S,2%
21,Cc1c(/C=C2/C(=O)NC(=O)N(Cc3ccco3)C2=O)c2ccccc2n1CC(N)=O,27%
22,Fc1ccc(Br)cc1SCCc1ccccn1,0%
23,C=CCOC(=O)C1=C(C)N(CC)C(=O)NC1c1ccc([N+](=O)[O-])cc1 (stereo not drawn),57% (active)
24,Cc1onc(-c2ccccc2Cl)c1C(=O)N1CCN(c2ccccc2F)CC1,0%

row,SMILES,inhibition
1,COc1cc(C=O)ccc1OCCCOc1cc(C)c(Cl)cc1C,21%
2,O=C(Nc1ccc(-c2nc3ccccc3o2)cc1)c1ccc(-c2ccc([N+](=O)[O-])cc2)o1,48%
3,CCOc1cc(C)cc2oc(=O)c(Cc3ccccc3)c(C)c12,46%
4,FC(F)(F)Oc1ccc(N=Cc2ccc(Br)s2)cc1,8%
5,CC(C)(C)c1cc(C(=O)N/N=C\c2ccncc2)n[nH]1,3%
6,O=C1Nc2ccccc2NC1C1OC(c2ccccc2)=CC1=O (stereo not drawn),0%
7,Cc1cc([N+](=O)[O-])ccc1-c1ccc(C(=O)Nc2ccc3oc(-c4ccccc4)nc3c2)o1,15%
8,O=S(=O)(c1cc(Cl)ccc1Cl)n1ccnc1,0%
9,COc1cccc(C=C2C(=O)c3ccccc3C2=O)c1,0%
10,CCOc1ccc(C(=O)NC(=S)Nc2ccc3nn(-c4ccccc4)nc3c2)cc1[N+](=O)[O-],18%
11,O=C1NC(=S)N(c2ccc(Cl)cc2)C(=O)/C1=C\c1ccc(Cl)s1,8%
12,Cc1cc(Br)ccc1N1C(=O)/C(=C/c2cccs2)C(=O)NC1=S,16%
13,Cc1ccc(/C=C2\SC(=S)N(CCC(=O)Nc3cc(Cl)ccc3O)C2=O)cc1,10%
14,O=C(N=Nc1c(O)n(CN2CCCCCC2)c2ccc(Br)cc12)c1cccnc1,5%
15,CC(C)(C)C1=CC(C(C)(C)C)=C(Cl)C(=O)C1=O,69% (active)
16,CC(CCC(=O)Nc1nc2ccccc2s1)CC(=O)Nc1nc2ccccc2s1 (stereo not drawn),15%
17,Cc1c(N2C(=O)S/C(=C\c3ccccc3)C2=O)c(=O)n(-c2ccccc2)n1C,0%
18,O=C(Nc1ccc(Cl)c(Cl)c1)OCCOc1ccccc1,50% (active)
19,O=[N+]([O-])c1ccc(N2CCN(S(=O)(=O)c3ccc4ccccc4c3)CC2)cc1N1CCCC1,5%
20,CCc1ccc2oc(-c3ccc(NC(=O)c4sc5ccccc5c4Cl)cc3)nc2c1,50% (active)
21,C=CCn1c(CSc2nc3ccccc3s2)n[nH]c1=S,0%
